Measurements taken from PubChem BioAssay (NCI).
This is part of a sample that, as a whole, favours compounds with a hit. Of some 83,000 tested, about 20% had one in any assay.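 For each line, cells grew in 96-well plates with the test compound present at a single concentration for 48 hours.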 A number with no mark means an inactive call. Calls of active or inactive are those of the source. Rule for the calls: active = growth percent below 10; inactive = the rest.

Tested on: HL-60(TB) leukemia
Assay: NCI-60 one-dose screen, 48 h (100 = growth as untreated, 0 = no growth, -100 = all killed)
Settings: 10 µM unless noted

Structure (SMILES)	growth
CCN(CC)c1ccc2c(c1)OS(=O)(=O)N=C2	101%
CN(C)CCC(=O)c1c[nH]c2ccccc12	96.5%
O=C(Oc1ccc([N+](=O)[O-])cc1)c1ccc(CBr)cc1	71.8%
NC[C@H](O)c1ccc(O)c(O)c1	98.8%
CN1CCN(Cc2ccc(NC(=O)c3cncc(C#Cc4cnc(N)c5ncccc45)c3)cc2C(F)(F)F)CC1	13%
Fc1ccc(NC(=S)c2ccccc2)cc1	102%
CC[C@@H](C)OC(=O)c1nn(C(C)=O)c2ccccc12	120%
COc1cc(-c2nc3cc(Cl)c(Cl)cc3[nH]2)ccc1OCC(=O)N=Nc1c(O)[nH]c2ccccc12	-51.5% (active)
CC(=O)OCC(=O)C1CCC=CC1OC(C)=O (stereo not given)	99.3%
CC(C)C[C@H](NC(=O)[C@H](Cc1cccc2ccccc12)NS(=O)(=O)c1cccc2cccnc12)B(O)O	-17.2% (active)
Nc1cc2c(cc1N)-c1cc(N)c(N)cc1C2	103%
C/C(=C\CCc1ccoc1)CC/C=C(\C)CCCNc1ccc(F)cc1	9.6% (active)
CCOC(=O)C1=C(C)NC(C)=C(C(=O)OCC)C1(C)C	69.3%
O=C1CC(c2ccc3c(c2)OCO3)Nc2cc3c(cc21)OCO3 (stereo not given)	-22.9% (active)
Cc1ccccc1C(c1ccccc1)c1ccccc1C	88.4%
CN(C)c1ccc(/C=N/N=C(\C#N)[S][Sn]([Cl])([c]2ccccc2)[c]2ccccc2)cc1	0.861% (active)
COc1cc(C(=O)/C=C/c2c(-c3ccc(F)cc3)nc3sc(C)cn23)cc(OC)c1OC	-34% (active)
O=C(CN1CCN(c2ccc(Cl)cc2)CC1)N1CCN(c2nnc(-c3ccccc3)c(-c3ccccc3)n2)CC1	-50.1% (active)
O=C(Nc1ccc(Cl)cc1)Nc1ccc(Nc2nncc3ccccc23)cc1	18.1%
Cc1ccc(CN2CCC(C(=O)Nc3ccc(-c4cc5ccccc5[nH]4)cc3)CC2)o1	13.7%

Structure (SMILES)	growth
CCCN1CCN(c2ccc3nc(-c4ccc5nc(-c6cc(OC)c(OC)c(OC)c6)[nH]c5c4)[nH]c3c2)CC1	97.4%
Cc1cccc(-c2cn3ccnc3c(-c3ccc4ncn(Cc5ccccc5)c4c3)n2)c1	81.8%
C/C(=N/NC(N)=S)C(=O)O	85.3%
Oc1ccc(Br)cc1Sc1cc(Br)ccc1O	27.9%
COc1c(C)c(C)c(OC)c2c1[nH]c(=O)c1c3cccnc3cn21	112%
CCCCCCCCCCCCCCCCOCCCOP(=O)(O)C1CCCN(O)C1=O (stereo not given)	-13.6% (active)
COc1cc2cn3c4ccc(O)cc4nc(N)c3c2cc1OC	24.5%
COc1ccc(/C=C2/C(=O)ON=C2C)cc1	103%
Cc1[nH]ccc2cc3nc4ccccc4c3cc12	16.4%
CNc1ccc(N)cc1	109%
Nc1n[nH]c2cccc(C#Cc3cccc(C(=O)Nc4cc(CN5CCOCC5)cc(C(F)(F)F)c4)c3)c12	16.6%
C=CCn1c(SCC(=O)Nc2ccc(C(=O)/C=C/c3ccc(Cl)cc3)cc2)nnc1-c1ccc(Cl)c(Cl)c1	56.8%
Cc1cc(C(=O)NOCCO)c(Nc2ccc(I)cc2F)n(C)c1=O	20.8%
O=C(Cc1ccc(Nc2ccnc(C(F)(F)F)c2)cc1)N/N=C/c1ccccc1O	69.1%
CC(C)(C)C(=O)CCCCCCCC/C=C/CCCC(O)c1ccco1 (stereo not given)	75%
CC(C)c1c(C(=O)c2ccccc2)c(-c2ccccc2)c(-c2ccc(F)cc2)n1CC[C@@H](O)C[C@@H](O)CC(=O)O	74%
Oc1ccc(Cl)cc1C(c1cc(Cl)ccc1O)C(Cl)(Cl)Cl	69%
CC1=C[C@H]2c3c(c(O)c(O)c4oc(-c5ccccc5)cc(=O)c34)[C@H](c3cc(O)c(O)c4oc(-c5ccccc5)cc(=O)c34)[C@H]2C(C)(C)C1	-30.1% (active)
Cc1nn(-c2ccccc2)c(-n2ccnc2)c1/C=N/Nc1nc(-c2ccc(Cl)c(Cl)c2)cs1	76.6%
COc1ccc2c(c1)/C(=C/c1c(-c3cc(OC)c(OC)c(OC)c3Br)nc3sccn13)C(=O)N2	77.1%
